# Data reported in ChEMBL document CHEMBL2218924, “A broad activity screen in support of a chemogenomic map for kinase signalling research and drug discovery” (Biochem J, 2013).
# Biological target: Receptor tyrosine-protein kinase erbB-4 (Homo sapiens) (UniProt Q15303)
# Conditions: at 1 µM
# Sequence of Receptor tyrosine-protein kinase erbB-4 (Homo sapiens) (Q15303 whole entry): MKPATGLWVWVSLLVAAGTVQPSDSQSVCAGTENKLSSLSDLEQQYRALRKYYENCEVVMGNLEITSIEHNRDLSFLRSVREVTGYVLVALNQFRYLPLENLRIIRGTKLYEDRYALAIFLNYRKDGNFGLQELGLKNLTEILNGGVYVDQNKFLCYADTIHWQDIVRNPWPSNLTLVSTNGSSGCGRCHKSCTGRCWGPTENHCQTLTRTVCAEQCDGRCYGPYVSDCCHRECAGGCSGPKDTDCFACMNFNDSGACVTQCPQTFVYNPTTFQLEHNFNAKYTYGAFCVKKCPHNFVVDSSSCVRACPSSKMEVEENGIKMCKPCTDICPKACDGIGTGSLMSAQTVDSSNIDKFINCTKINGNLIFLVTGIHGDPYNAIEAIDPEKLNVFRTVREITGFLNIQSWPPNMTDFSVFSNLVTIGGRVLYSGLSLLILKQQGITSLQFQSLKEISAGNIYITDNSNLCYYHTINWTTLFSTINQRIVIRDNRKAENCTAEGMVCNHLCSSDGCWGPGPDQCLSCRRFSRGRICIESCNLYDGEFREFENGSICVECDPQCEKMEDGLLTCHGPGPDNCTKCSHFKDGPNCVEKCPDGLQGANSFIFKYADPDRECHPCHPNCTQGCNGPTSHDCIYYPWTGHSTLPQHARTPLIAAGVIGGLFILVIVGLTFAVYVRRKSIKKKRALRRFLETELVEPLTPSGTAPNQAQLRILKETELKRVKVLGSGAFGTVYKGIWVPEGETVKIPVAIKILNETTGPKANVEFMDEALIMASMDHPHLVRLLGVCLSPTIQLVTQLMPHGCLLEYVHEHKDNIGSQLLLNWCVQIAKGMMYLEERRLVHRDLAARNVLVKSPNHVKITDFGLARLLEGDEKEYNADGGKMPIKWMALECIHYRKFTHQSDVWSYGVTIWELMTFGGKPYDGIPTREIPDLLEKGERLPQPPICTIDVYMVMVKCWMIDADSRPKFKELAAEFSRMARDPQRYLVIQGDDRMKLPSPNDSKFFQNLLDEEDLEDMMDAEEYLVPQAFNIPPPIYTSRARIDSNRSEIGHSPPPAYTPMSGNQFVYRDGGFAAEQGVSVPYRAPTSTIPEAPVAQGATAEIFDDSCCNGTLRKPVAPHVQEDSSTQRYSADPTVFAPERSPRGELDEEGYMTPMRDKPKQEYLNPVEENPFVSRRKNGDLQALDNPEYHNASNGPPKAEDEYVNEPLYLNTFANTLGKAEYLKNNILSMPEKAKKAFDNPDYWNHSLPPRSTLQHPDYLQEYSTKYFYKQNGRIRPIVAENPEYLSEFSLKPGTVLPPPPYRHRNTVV
row,Structure (SMILES),residual activity [%]
1,CC(C)(C)n1nc(Cc2cccc3ccccc23)c2c(N)ncnc21,51
2,COc1cc2ncnc(Nc3cccc(Cl)c3)c2cc1OC,35
3,O=C1Nc2ccc(Cl)cc2/C1=C/c1cc(Cl)c(O)c(Cl)c1,91
4,Nc1ncnc2c1c(-c1ccc(Oc3ccccc3)cc1)cn2C1CCCC1,0
5,COc1ccc(COc2ccc(Cc3cnc(N)nc3N)cc2OC)cc1,99
6,O=C(O)/C=C/c1cc(Br)c(Br)c(Br)c1Br,59
7,O=C(CCCc1ccc(-c2ccccc2F)cc1)Nc1ccc(O)cc1,111
8,COc1cc2nccc(Oc3ccc(NC(=S)NC(=O)c4ccccc4C)cc3)c2cc1OC,85
9,O=C1NC(=O)c2c1c1c3ccccc3[nH]c1n1cncc21,87
10,CC(C)c1nn(-c2c(Cl)cccc2Cl)c2nc(Cc3ccc(OCCO)cc3)[nH]c(=O)c12,103
11,O=c1cc(N2CCNCC2)oc2c(-c3ccccc3)cccc12,95
12,CN(C)S(=O)(=O)c1ccc2c(c1)/C(=C/c1cc3c([nH]1)CCCC3)C(=O)N2,88
13,COc1ccc2c(c1)c(C1=C(c3c[nH]c4ccccc34)C(=O)NC1=O)cn2CCCN(C)C,75
14,CCCC(=O)Oc1ccc2[nH]c(C(=O)c3cc4ccccc4[nH]3)cc2c1,81
15,O=c1cc(N2CCOCC2)oc2c1ccc1ccccc12,106
16,CCCCc1c(-c2ccc(OC)cc2)[nH]c2nccnc12,120
17,NC(=O)Nc1sc(-c2ccc(F)cc2)cc1C(N)=O,91
18,Nc1ncnc2[nH]nc(Nc3ccc(F)cc3)c12,18
19,Cn1sc(=O)n(Cc2ccccc2)c1=O,87

# Biological target: Receptor tyrosine-protein kinase erbB-4 (Homo sapiens) (UniProt Q15303)
# Conditions: at 10 µM
row,Structure (SMILES),residual activity [%]
1,CC(C)(C)n1nc(Cc2cccc3ccccc23)c2c(N)ncnc21,8
2,COc1cc2ncnc(Nc3cccc(Cl)c3)c2cc1OC,4
3,O=C1Nc2ccc(Cl)cc2/C1=C/c1cc(Cl)c(O)c(Cl)c1,76
4,COc1cc2nccc(Oc3ccc(NC(=O)Nc4cc(C)on4)c(Cl)c3)c2cc1OC,75
5,Nc1ncnc2c1c(-c1ccc(Oc3ccccc3)cc1)cn2C1CCCC1,-4
6,COc1ccc(COc2ccc(Cc3cnc(N)nc3N)cc2OC)cc1,70
7,CSc1nc(-c2ccc(F)cc2)c(-c2ccnc(NC(C)c3ccccc3)c2)[nH]1 (configuration not stated),85
8,O=C(O)/C=C/c1cc(Br)c(Br)c(Br)c1Br,45
9,O=C(CCCc1ccc(-c2ccccc2F)cc1)Nc1ccc(O)cc1,127
10,COc1cc2nccc(Oc3ccc(NC(=S)NC(=O)c4ccccc4C)cc3)c2cc1OC,67
11,O=C1NC(=O)c2c1c1c3ccccc3[nH]c1n1cncc21,73
12,CC(C)[C@H](CO)Nc1nc(Nc2cc(N)cc(Cl)c2)c2ncn(C(C)C)c2n1,84
13,CC(C)c1nn(-c2c(Cl)cccc2Cl)c2nc(Cc3ccc(OCCO)cc3)[nH]c(=O)c12,91
14,O=c1cc(N2CCNCC2)oc2c(-c3ccccc3)cccc12,73
15,CN(C)S(=O)(=O)c1ccc2c(c1)/C(=C/c1cc3c([nH]1)CCCC3)C(=O)N2,82
16,Nc1n[nH]c2nc3ccccc3nc12,87
17,COc1ccc2c(c1)c(C1=C(c3c[nH]c4ccccc34)C(=O)NC1=O)cn2CCCN(C)C,53
18,CCCC(=O)Oc1ccc2[nH]c(C(=O)c3cc4ccccc4[nH]3)cc2c1,95
19,O=c1cc(N2CCOCC2)oc2c1ccc1ccccc12,92
20,CCCCc1c(-c2ccc(OC)cc2)[nH]c2nccnc12,102
21,NC(=O)Nc1sc(-c2ccc(F)cc2)cc1C(N)=O,59
22,Nc1ncnc2[nH]nc(Nc3ccc(F)cc3)c12,11
23,Cn1sc(=O)n(Cc2ccccc2)c1=O,98
